# From PubChem BioAssay AID1347418 (Sanford-Burnham Center for Chemical Genomics, 2020)
# The campaign covered roughly 1,300 compounds. About 750 (58%) were called active. Some of the results follow. A number with no mark means an inactive call.
# Target: Sulfhydryl oxidase 1 (Homo sapiens) (UniProt O00391)
# Test: inhibition of human sulfhydryl oxidase QSOX1 – biochemical, ROS-Glo H2O2 luminescence, HTS, primary screen (AID 1347418)
# Conditions: recombinant QSOX1, ROS-Glo H2O2 luminescence; at 12.5 µM; hits give high values; active = any value above zero
# Chain of Sulfhydryl oxidase 1 (Homo sapiens) (O00391 whole entry, looked up): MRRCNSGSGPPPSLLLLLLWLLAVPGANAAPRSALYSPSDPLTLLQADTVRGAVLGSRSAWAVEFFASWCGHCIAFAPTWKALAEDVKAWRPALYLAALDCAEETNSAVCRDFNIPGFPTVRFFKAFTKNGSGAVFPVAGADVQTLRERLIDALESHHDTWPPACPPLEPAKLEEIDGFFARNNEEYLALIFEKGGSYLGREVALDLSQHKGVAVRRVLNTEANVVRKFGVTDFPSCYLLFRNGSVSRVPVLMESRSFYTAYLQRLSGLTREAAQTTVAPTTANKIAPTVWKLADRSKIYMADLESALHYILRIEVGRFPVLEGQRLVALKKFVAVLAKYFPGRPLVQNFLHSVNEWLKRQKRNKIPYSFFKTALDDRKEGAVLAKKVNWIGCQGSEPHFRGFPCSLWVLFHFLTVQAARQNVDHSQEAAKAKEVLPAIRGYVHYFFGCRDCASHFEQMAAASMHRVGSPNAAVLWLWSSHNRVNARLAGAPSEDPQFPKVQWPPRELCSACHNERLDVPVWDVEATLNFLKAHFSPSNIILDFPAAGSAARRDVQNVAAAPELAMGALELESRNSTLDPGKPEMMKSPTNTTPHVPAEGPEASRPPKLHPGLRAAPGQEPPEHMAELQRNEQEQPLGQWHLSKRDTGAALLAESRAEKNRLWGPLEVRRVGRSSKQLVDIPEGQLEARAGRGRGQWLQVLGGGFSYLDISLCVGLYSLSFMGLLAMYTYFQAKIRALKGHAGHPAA
row,Structure (SMILES),inhibition
1,CN1CCc2cc(O)c(O)cc2C(c2ccccc2)C1 (centres undefined),14.7% (active)
2,Clc1ccc(N2CCN(Cc3c[nH]c4ncccc34)CC2)cc1,24.1% (active)
3,COc1ccc(C(=O)NCc2cccnc2)cc1C(=O)NCc1cccnc1,-2.9%
4,Oc1ccc(/C=C/c2ccc(/C=C/c3ccc(O)cc3)c(Br)c2)cc1,1% (active)
5,Nc1nc2c(ncn2[C@@H]2O[C@H](CO)[C@@H](O)[C@@H]2O)c(=O)[nH]1,-3.6%
6,CCn1nc(C(=O)O)c(=O)c2cc3c(cc21)OCO3,3.1% (active)
7,Nn1nnc2ccccc21,0.7% (active)
8,Nc1ccc(N2C(=O)c3ccccc3C2=O)c(Cl)c1,10.7% (active)
9,Nc1nc(N)c2nc(CNc3ccc(C(=O)NC(CCC(=O)O)C(=O)O)cc3)cnc2n1 (centres undefined),0.7% (active)
10,CN1C[C@H](C(=O)N[C@]2(C)O[C@@]3(O)[C@@H]4CCCN4C(=O)[C@H](Cc4ccccc4)N3C2=O)C[C@@H]2c3cccc4[nH]cc(c34)C[C@H]21,10% (active)
11,CCN(CC)CCOCCOC(=O)C1(c2ccccc2)CCCC1,6.3% (active)
12,CCOC(=O)C1=C(C)NC(C)=C(C(=O)OCC)C1c1c(F)c(F)c(F)c(F)c1F,-3.2%
13,Nc1c2c(nc3ccccc13)CCCC2O (centres undefined),-1%
14,Nc1nc2ccc(OC(F)(F)F)cc2s1,-3.9%
15,c1ccc(CN2CCC3(CCCc4ccccc43)CC2)cc1,3.6% (active)
16,CN1CCN(CC(=O)N2c3ccccc3C(=O)Nc3cccnc32)CC1,-2.7%
17,Cc1ccccc1C(OCCN(C)C)c1ccccc1 (centres undefined),-1.5%
18,O=C1N(c2ccccc2)c2ccccc2C1(Cc1ccncc1)Cc1ccncc1,-3.5%
19,CN(C)c1cc2c(Nc3ccc4c(cnn4Cc4ccccc4)c3)ncnc2cn1,-0.7%
20,CCCCNc1cc(C(=O)O)cc(S(N)(=O)=O)c1Oc1ccccc1,-3.4%
21,CC(C)C[C@H](NC(=O)C1OC1C(=O)O)C(=O)NCCCCN=C(N)N (some centres undefined),10.1% (active)
22,Nc1nc2c(ncn2COC(CO)CO)c(=O)[nH]1,0.2% (active)
23,C=CCNc1ncnc2ccc(Br)cc12,-1.1%
24,CC(=O)N[C@@H](Cc1c[nH]c2ccccc12)C(=O)OCc1cc(C(F)(F)F)cc(C(F)(F)F)c1,2% (active)
25,COc1ccc(Cc2nccc3cc(OC)c(OC)cc23)cc1OC,3.3% (active)

row,Structure (SMILES),inhibition
1,Cn1cnc2c(NCc3ccccc3)nc(NCCO)nc21,1.3% (active)
2,N[C@@H](CCC(=O)N[C@H](CSN=O)C(=O)NCC(=O)O)C(=O)O,-4.8%
3,N=C(N)SCCc1ccc(CCSC(=N)N)cc1,-2.2%
4,CCN(CC)CCCC(C)Nc1c2ccc(Cl)cc2nc2ccc(OC)cc12 (centres undefined),0.7% (active)
5,Cc1[nH]c(=O)c(C#N)cc1-c1ccncc1,-3.2%
6,CC(C)(C)NCC(O)c1ccc(O)c(CO)c1 (centres undefined),5.3% (active)
7,Clc1ccc(C(c2ccccc2Cl)C(Cl)Cl)cc1 (centres undefined),22.6% (active)
8,CCC(=O)c1ccc2c(c1)N(CCCN(C)C)c1ccccc1S2,20.9% (active)
9,COc1ccc(C2CNC(=O)C2)cc1OC1CCCC1 (centres undefined),-7.5%
10,CN1C2CCC1CC(OC(=O)c1c[nH]c3ccccc13)C2 (centres undefined),2.4% (active)
11,C[C@]12C=CC(=O)C=C1CC[C@@H]1C2=CC[C@]2(C)[C@@H](C(=O)CN3CCN(c4cc(N5CCCC5)nc(N5CCCC5)n4)CC3)CC[C@@H]12,-5.3%
12,Cn1ncc(S(=O)(=O)Cc2ccccc2)c(Br)c1=O,-5.4%
13,CC(C(=O)O)c1ccc(CC2CCCC2=O)cc1 (centres undefined),0.1% (active)
14,Cc1cn[nH]c1,1.9% (active)
15,CC(C)NCC(O)c1ccc(NS(C)(=O)=O)cc1 (centres undefined),-5.9%
16,O=C(O)[C@@H]1C[C@@H](C(=O)O)N1,-2.9%
17,CCN(CC)C(=O)c1ccc(O)c(OC)c1,6.8% (active)
18,COC(=O)[C@@H]1[C@H]2C[C@H]3c4[nH]c5ccccc5c4CCN3C[C@@H]2CC[C@@H]1O,1.4% (active)
19,CN(C)CCCO[C@@H]1[C@H]2OC(C)(C)O[C@H]2O[C@@H]1C(O)CO (some centres undefined),1.3% (active)
20,Oc1cc(O)c2c(c1)O[C@H](c1ccc(O)c(O)c1)[C@@H](O)C2,12.2% (active)
21,CCCCC/C=C\CC(O)/C=C/c1cccc(CC(O)CCCCO)n1 (centres undefined),-0.7%
22,CN=C(N)NCCC[C@H](N)C(=O)O,-2.7%
23,CCCOC(=O)c1c(-c2ccccc2)nc(CC)c(C(=O)SCC)c1CCC,-3.6%
24,O=C(c1ccc(OCCN2CCCCC2)cc1)c1c(-c2ccc(O)cc2)sc2cc(O)ccc12,20.1% (active)
